Assay results reported in PubChem BioAssay AID1847 (The Scripps Research Institute Molecular Screening Center, 2009).
Where “and” joins values, the source holds several entries; their conditions need not be identical. Equal entries are not always repeated. Screen size: about 2,300 compounds; about 1,100 (48%) were called active.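 Rule for the calls: active = inhibition above the mean inhibition of all tested sample wells plus 3 SD (cut at about 10% in these data); inactive = the rest.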 The set was probably picked from earlier hits. Not all results are given here.

What follows are molecules tested against Luciferin 4-monooxygenase (Photinus pyralis) (UniProt P08659) (assay: firefly luciferase inhibitors, HSP90 counter-screen, confirmation, artefact control for HSP90 inhibitor project, biochemical, luminescence, triplicate (AID 1847;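 note: 0% = DMSO with luciferase and 100% = wells lacking luciferase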)). Settings: purified native firefly luciferase, at 5.9 µM, active compounds read high.
Chain of Luciferin 4-monooxygenase (Photinus pyralis) (P08659 whole entry, looked up): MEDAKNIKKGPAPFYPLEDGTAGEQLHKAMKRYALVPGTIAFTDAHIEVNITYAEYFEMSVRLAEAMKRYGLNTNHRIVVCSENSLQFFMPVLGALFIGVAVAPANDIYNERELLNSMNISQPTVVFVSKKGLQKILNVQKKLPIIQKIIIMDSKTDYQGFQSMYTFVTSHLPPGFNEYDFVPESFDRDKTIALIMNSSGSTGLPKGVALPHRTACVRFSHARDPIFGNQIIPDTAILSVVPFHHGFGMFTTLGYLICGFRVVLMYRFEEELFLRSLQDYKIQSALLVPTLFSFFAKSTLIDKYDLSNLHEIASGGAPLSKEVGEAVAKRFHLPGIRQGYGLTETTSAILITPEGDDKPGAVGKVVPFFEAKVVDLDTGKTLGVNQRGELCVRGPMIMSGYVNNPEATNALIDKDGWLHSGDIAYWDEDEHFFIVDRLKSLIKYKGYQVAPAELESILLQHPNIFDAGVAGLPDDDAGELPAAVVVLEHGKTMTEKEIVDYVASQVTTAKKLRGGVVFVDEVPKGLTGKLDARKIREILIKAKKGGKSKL
With `COc1ccc(-c2nc(-c3ccccc3)no2)c(OC)c1` the inhibition was 81.7% (active). In the case of `Clc1cccc(N=C2NN=C(c3ccc4c(c3)OCCO4)CS2)c1`, the inhibition is reported as 36.7% (active). In the case of `O=C(OC1CCOC1=O)c1ccc(-c2nc3ccccc3s2)s1` (stereo not given), the inhibition is reported as 65.2% (active). For `Cc1csc(SCC(=O)Nc2sccc2C#N)n1`, the inhibition was 8.6% (inactive). With `Cc1cccc(NC(=O)/C=C/c2ccc3c(c2)OCO3)n1` the inhibition was 30.9% (active). `CCCS(=O)(=O)N1CCCC(C(=O)NCCN2CCCCC2C)C1` (stereo not given) was tested, and the inhibition was -4.93% (inactive). With `O=C(Cc1ccccc1)N1CCN(S(=O)(=O)c2ccc([N+](=O)[O-])cc2)CC1` the inhibition was -3.47% (inactive). In the case of `COc1cccc(/C=C/c2ccc3ccccc3n2)c1OC(C)=O`, the inhibition is reported as -12.7% (inactive). With `COc1cc(CNC2CCCCC2)c(Br)cc1OC1CCCC1` the inhibition was 1% (inactive). With `Cc1ccc(-n2c(SCC(=O)Nc3ncc(Cl)cc3Cl)nc3ccccc32)cc1` the inhibition was -5.93% (inactive). For `CCCCC(=O)Nc1nc(C)c(-c2csc(Nc3ccc(Cl)cc3)n2)s1`, the inhibition was -9.5% (inactive). With `COc1ccc(C(=O)Nc2ccccc2C(=O)N/N=C/c2ccccc2OC)cc1` the inhibition was 43.8% (active). For `c1ccc(-c2ccc3c(c2)NC(C2Nc4cc(-c5ccccc5)ccc4O2)O3)cc1` (stereo not given), the inhibition was -6.37% (inactive). In the case of `COc1ccc(Cl)cc1NC(=O)Cn1nc(-c2ccc(C)cc2)n(C)c1=S`, the inhibition is reported as -10.3% (inactive). In the case of `CN(c1ccc2nc3ccccc3c(=O)n2n1)C1CCCCC1`, the inhibition is reported as 87.3% (active). For `Clc1ccc(-c2cc(-c3ccccn3)on2)c(Cl)c1`, the inhibition was 81.9% (active). For `COC(=O)c1sc(NC(=O)c2csc3c2CCCC3)nc1C`, the inhibition was -24.8% (inactive). For `Cc1ccc(C(=O)CSc2ccccc2C(=O)O)cc1`, the inhibition was -0.87% (inactive). `c1ccc(-c2noc(-c3cccs3)n2)nc1` was tested, and the inhibition was 27.4% (active). For `COC(=O)C1[C@H]2SC(C)(C)C(C(=O)OC)N2C(=O)N1Cc1nc2ccccc2s1` (stereo not given in full), the inhibition was -10.3% (inactive). For `CSCCC(C(=O)NC1=NCCS1)N1C(=O)c2ccccc2C1=O` (stereo not given), the inhibition was -8.47% (inactive). In the case of `CCOc1ccc(-c2nnc(-c3ccco3)o2)cc1`, the inhibition is reported as 56.9% (active). `O=C(Nc1cccnc1)c1noc2c1CCCCC2` was tested, and the inhibition was 38.6% (active). In the case of `COc1ccc(-n2nnnc2-c2nc3ccccc3s2)cc1`, the inhibition is reported as 52.3% (active). `C=CCN1CCN(C(=O)CCCc2ccccc2)CC1` was tested, and the inhibition was 37.2% (active). `O=C(Nc1ccccc1)c1ccc2c(c1)OCCCO2` was tested, and the inhibition was 32.8% (active). For `Cc1cnc(NC(=O)c2ccccn2)s1`, the inhibition was 15.6% (active). With `Cc1nc(NC(=O)c2cccc(Cl)c2)sc1-c1csc(Nc2cccc(Cl)c2)n1` the inhibition was -10.7% (inactive). For `CC(C)CNC(=O)CC(NCC(C)C)C(=O)O` (stereo not given), the inhibition was -6.07% (inactive). For `CCOC(=O)c1nc(C)n(-c2ccc(Cl)cc2Cl)n1`, the inhibition was -5.2% (inactive). For `Cc1ccc(C(=O)COC(=O)c2cccc(N3C(=O)c4c(C)nc5ccccc5c4C3=O)c2)cc1C`, the inhibition was -20.1% (inactive). With `O=C(CSC(=S)N1CCOCC1)c1ccccc1` the inhibition was 34.5% (active). `CC(C)(C)OC(=O)c1c(N)n(CCCN2CCCC2=O)c2nc3ccccc3nc12` was tested, and the inhibition was -7.33% (inactive). For `CCc1ccc(Nc2ncc3c(n2)CC(c2ccco2)CC3=O)cc1` (stereo not given), the inhibition was -15% (inactive). For `COc1cc(SC)ccc1C(=O)Nc1nc(C)cs1`, the inhibition was 90.1% (active). For `C/C(=N\NC(=S)NC1CCCCC1)c1ccc(C)o1`, the inhibition was -11.1% (inactive). In the case of `Cc1cccc(CCNC(=O)Cn2ncc3c([nH]c4ccc(C)cc43)c2=O)c1`, the inhibition is reported as -0.53% (inactive). `CCN(CCCNC(=O)c1ccc2c(c1)NC(=O)CN2C)c1cccc(C)c1` was tested, and the inhibition was -5.03% (inactive). For `Cn1c(-c2ccco2)nc2cc3ccccc3cc21`, the inhibition was 51.4% (active). For `COc1ccc(C(=O)Nc2ccccc2C(=O)N/N=C/c2ccc(O)c(OC)c2)cc1`, the inhibition was 93.5% (active). For `Cc1nn(CC(=O)Nc2ccc(F)cc2)c(=O)c2ccccc12`, the inhibition was -7.73% (inactive). `CCOC(=O)C1=C(c2ccc(OC)cc2)C(=O)c2ccccc2C1=O` was tested, and the inhibition was -5.23% (inactive). In the case of `CN(CCO)c1ccc(/C=N/Nc2nncc3ccccc23)cc1`, the inhibition is reported as 84.2% (active). In the case of `CCc1ccc2oc(-c3ccc(N)cc3)nc2c1`, the inhibition is reported as 51% (active). With `Cc1nnc(SCC(=O)N2c3ccccc3C(C)(c3ccc(Cl)cc3)CC2(C)C)s1` (stereo not given) the inhibition was -1.27% (inactive). For `COC(=O)c1sc(NC(=O)c2ccc(OC)cc2OC)nc1C`, the inhibition was 56.6% (active). `CC(C)Nc1ccc(-n2nc3ccccc3[n+]2[O-])cc1` was tested, and the inhibition was 44% (active). In the case of `CCN(CC)CCn1c(N)c(S(=O)(=O)c2ccccc2)c2nc3ccccc3nc21`, the inhibition is reported as -7.93% (inactive). With `O=[N+]([O-])/C=C/c1ccc2c(ccn2Cc2ccccc2)c1` the inhibition was 5.87% (inactive). In the case of `CC(C)c1nc2ccc(C(=O)O)cc2[nH]1`, the inhibition is reported as 31.5% (active). `O=C(Nc1nc2ccccc2s1)c1ccc2c(c1)OCO2` was tested, and the inhibition was 56% (active). `CCCCNC(=O)Nc1c(C)cc(SC#N)cc1C` was tested, and the inhibition was -1.43% (inactive). With `Cc1cccc(C(=O)OC(C)CN2CCN(C)CC2)c1` (stereo not given) the inhibition was -7.93% (inactive). With `CN(C)c1ccc(-n2cccc2/C=N/n2cnnc2)cc1` the inhibition was -11.7% (inactive). With `O=C1CCC([N+](=O)[O-])C(c2ccccc2Br)N1` (stereo not given) the inhibition was -7.7% (inactive). In the case of `c1c2c(cc3sc(N4CCCCC4)nc13)OCCO2`, the inhibition is reported as 80% (active). With `CCOC(=O)N1CCN(Cc2nc3c(c(=O)n(C)c(=O)n3C)n2Cc2ccccc2)CC1` the inhibition was -8.93% (inactive). With `Cc1ccc(Nc2nc(-c3sc(NC(=O)c4ccccc4)nc3C)cs2)cc1` the inhibition was -23.6% (inactive). For `CCOc1ccc(C2NC(=S)NC3=C2CCc2ccccc23)cc1` (stereo not given), the inhibition was 27.2% (active). With `COc1cc(C(=O)NN(CCC#N)C2=NS(=O)(=O)c3ccccc32)cc(OC)c1OC` the inhibition was -6.77% (inactive). For `Nc1ccc(-c2nnc(-c3ccccc3)o2)cc1`, the inhibition was -10.8% (inactive). For `O=C(Nc1ccc2c(c1)OCCO2)C1CCCN(c2ncccn2)C1` (stereo not given), the inhibition was 20.5% (active). With `Cc1sc2nc(CSCC(=O)Nc3c(Cl)cccc3Cl)[nH]c(=O)c2c1C` the inhibition was -10.5% (inactive). With `Cc1nc2ccc(C(=O)O)cc2[nH]1` the inhibition was 4.87% (inactive). For `Cc1ccc(-c2cn3cc(C)ccc3n2)cc1`, the inhibition was 87.3% (active). For `Cc1ccsc1C(=O)OCC(=O)c1cc(C)n(CC2CCCO2)c1C` (stereo not given), the inhibition was 85.4% (active). With `Cc1nc2cc(NC(=O)Nc3cccc(F)c3)ccc2n1C` the inhibition was 21.4% (active). For `COc1ccc(-c2cn3ccc(C)cc3n2)cc1`, the inhibition was 69.7% (active). In the case of `O=C(CN1C(=O)c2ccccc2S1(=O)=O)N1CCc2ccccc21`, the inhibition is reported as -9.57% (inactive). In the case of `COc1ccc(Nc2ncnc3ccc(Br)cc23)c(OC)c1`, the inhibition is reported as 55.5% (active). In the case of `COc1ccc(C(=O)/C=C/Nc2ccccn2)cc1`, the inhibition is reported as 90.9% (active). `COc1ccc(CNC(=O)/C(C#N)=C/c2cccc(OC)c2OC)cc1` was tested, and the inhibition was -0.6% (inactive). In the case of `COc1cc(NS(=O)(=O)c2ccc3ccccc3c2)c2ncccc2c1`, the inhibition is reported as -7.83% (inactive). With `CCOc1c(Br)cc(/C=C2\C(=O)N(CCC#N)N=C2C)cc1OC` the inhibition was 29.9% (active). For `O=c1oc(/C=C/c2ccccc2)nc2ccccc12`, the inhibition was -16.5% (inactive). `CCOc1ccc(OCc2ccc(C(=O)N(C)c3ccccc3)o2)cc1` was tested, and the inhibition was -13.3% (inactive). `CCS(=O)(=O)c1cc([N+](=O)[O-])c(Sc2ccccc2N)s1` was tested, and the inhibition was 46% (active). With `CCOc1ccc(N/C=C/C(=O)c2ccccc2)cc1` the inhibition was 62.8% (active). With `O=C(Nc1ccccc1C(=O)O)c1ccc(N2C(=O)C3CC=CCC3C2=O)cc1` (stereo not given) the inhibition was -15.7% (inactive). `CCOc1ccc(OCc2cccc(C(=O)N(CC)CC)c2)cc1` was tested, and the inhibition was 22.5% (active). With `Cc1ccc(C(=O)O/N=C(\N)c2ccccn2)cc1Cl` the inhibition was 79.1% (active). In the case of `Cc1ccc(Nc2nc(-c3ccc(O)cc3O)cs2)nc1`, the inhibition is reported as -25.8% (inactive). In the case of `COc1ccc(/C=C/c2noc(-c3ccccc3OC(C)=O)n2)cc1`, the inhibition is reported as -12.5% (inactive). `O=C(O)c1ccc(N=NN2CCOCC2)cc1` was tested, and the inhibition was -12.9% (inactive). `COCc1cc(=O)[nH]c2cc(NC(=O)C(F)(F)F)c(C)cc12` was tested, and the inhibition was -7% (inactive). With `COc1cccc2c(C)c(C(=O)O)[nH]c12` the inhibition was 30.6% (active). `N#C/C=C\Oc1ccc(Cl)cc1N` was tested, and the inhibition was -7.1% (inactive). In the case of `Oc1c(C=Nc2cccc3nsnc23)ccc2ccccc12`, the inhibition is reported as -18.8% (inactive). `Clc1ccc2nc(CSc3ccccc3)cn2c1` was tested, and the inhibition was 53% (active). In the case of `Cc1ccc2nc(-c3ccc(Br)cc3)cn2c1`, the inhibition is reported as 81.5% (active). With `COc1ccc(/C=N/Nc2ccccc2C(=O)O)cc1` the inhibition was 23.4% (active). In the case of `Cc1cc(C(=O)COC(=O)C2CC2)c(C)n1-c1ccc(F)cc1`, the inhibition is reported as 88.4% (active). For `CCCCCc1ccc(-c2ccc(C(=O)O)cc2)nc1`, the inhibition was 57.8% (active). `CCCOc1ccc(C(=O)NCCc2ccccc2)cc1` was tested, and the inhibition was 44% (active). With `CC(OC(=O)c1ccc2noc(-c3ccccc3)c2c1)C(N)=O` (stereo not given) the inhibition was -3.9% (inactive). With `O=C(Cn1c[n+](CC(=O)c2ccc([N+](=O)[O-])cc2)cn1)c1ccc([N+](=O)[O-])cc1` the inhibition was -6.5% (inactive) and -8.93% (inactive). With `Cc1ccc2nc(/C(C#N)=C\c3ccc(OC(=O)c4cccs4)cc3)[nH]c2c1` the inhibition was -9.37% (inactive). With `CCc1nc(SCC(=O)Nc2ccccc2OC)n[nH]1` the inhibition was 0.13% (inactive). With `CCCCOCCCNC(=O)c1ccccc1OCC` the inhibition was -6.47% (inactive). In the case of `CCOC(=O)CNC(=O)c1nn(-c2cccc(OC)c2)c(=O)c2ccccc12`, the inhibition is reported as -3.73% (inactive).
